This is an account of results in PubChem BioAssay (NCI).

Compounds without any hit were thinned out: in the full panel of roughly 83,000, 20% have a hit.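 For each line, cells grew in 96-well plates with the test compound present at a single concentration for 48 hours.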 Unmarked numbers belong to inactive results. The source made the active and inactive calls. How the source made its calls: active means growth percent below 10; inactive means the rest.

Common to all, as to assay: NCI-60 one-dose screen, 48 h (100 = growth as untreated, 0 = no growth, -100 = all killed)
One assay concerns HT29 colon. The following applies: 10 µM unless noted.
Another assay deals with SNB-75 CNS. The following applies: 10 µM unless noted.
A further assay has as its system SNB-19 CNS. The following applies: 10 µM unless noted.
For a further assay, the system named is U251 CNS. The following applies: 10 µM unless noted.
The next assay concerns PC-3 prostate. The following applies: 10 µM unless noted.
The subject of a further assay is SK-MEL-5 melanoma. To be noted: 10 µM unless noted.
For the next assay, the system named is UACC-62 melanoma. The following applies: 10 µM unless noted.
Another assay has as its system LOX IMVI melanoma. To be noted: 10 µM unless noted.
Another assay concerns EKVX NSCLC. To be noted: 10 µM unless noted.
Another assay deals with SN12C renal. To be noted: 10 µM unless noted.
The subject of the next assay is UO-31 renal. To be noted: 10 µM unless noted.
In the next assay the test system is TK-10 renal. The following applies: 10 µM unless noted.
For another assay, the system named is ACHN renal. To be noted: 10 µM unless noted.
A further assay concerns CAKI-1 renal. The following applies: 10 µM unless noted.
The next assay deals with A498 renal. The following applies: 10 µM unless noted.
In the next assay the test system is CCRF-CEM leukemia. The following applies: 10 µM unless noted.
The test system of a further assay is SR leukemia. To be noted: 10 µM unless noted.
The next assay concerns SK-MEL-28 melanoma. To be noted: 10 µM.
The subject of another assay is SK-MEL-2 melanoma. The following applies: 10 µM unless noted.
In the next assay the test system is MOLT-4 leukemia. The following applies: 10 µM unless noted.

Take `COc1ccc(C2C3=C(COC3=O)N(CCO)c3cc4c(cc32)CCC4)cc1OC` (configuration not stated): the growth in the assay on HT29 colon was -3.07% (active); in the assay with SNB-75 CNS, -28% (active); in the assay on SNB-19 CNS, 27.8%; with U251 CNS, 20%; in the assay on PC-3 prostate, 23.4%; in the assay on SK-MEL-5 melanoma it was 28%. For the same molecule, the growth in the assay with UACC-62 melanoma is 36.7%; with LOX IMVI melanoma, 44%; in the assay on EKVX NSCLC, 23.3%; with SN12C renal, 38.8%; in the assay on UO-31 renal, 42%; with TK-10 renal, 14.1%. Moreover, the growth with ACHN renal was 47.6%; in the assay on CAKI-1 renal, 8.75% (active); in the assay on A498 renal it was 29%; with CCRF-CEM leukemia it was 18.6%; in the assay on SR leukemia, 25%.
For the molecule `CCN(CC)c1cc(C)c2cc(NC(=O)c3cccc(OC)c3)ccc2n1`, the growth was 67.8% with HT29 colon; 81.6% in the assay on SNB-75 CNS; 84.3% in the assay with SNB-19 CNS; 55% in the assay on U251 CNS; 39.5% in the assay on PC-3 prostate; 57.3% in the assay on SK-MEL-5 melanoma. Moreover, the growth was 81% in the assay with UACC-62 melanoma; 85.2% in the assay with SK-MEL-28 melanoma; 98.6% in the assay with SK-MEL-2 melanoma; 79.1% in the assay with SN12C renal; 81.6% in the assay on UO-31 renal; 114% in the assay with TK-10 renal. The growth with ACHN renal is 91.2%; in the assay on CAKI-1 renal, 73.2%; with A498 renal it was 29.2%; with CCRF-CEM leukemia it was 24.8%; with MOLT-4 leukemia, 32.7%; with SR leukemia, 43.5%.
Turning to `O=c1c(-c2nc3ccccc3[nH]2)cc2ccccc2n1Cc1cn(Cc2ccccc2Cl)nn1`, the growth in the assay on HT29 colon is 0.454% (active); with SNB-75 CNS, -41.2% (active); with SNB-19 CNS, 54.8%; in the assay on U251 CNS it was 37.9%; with PC-3 prostate, 36.6%; with SK-MEL-5 melanoma, 0.0348% (active). In addition, the growth was 22.1% with UACC-62 melanoma; 12.8% in the assay on LOX IMVI melanoma; 1.94% (active) with SK-MEL-28 melanoma; 74.8% with EKVX NSCLC; 12% with SN12C renal; -65.7% (active) in the assay with UO-31 renal. Besides, the growth is 31% with TK-10 renal; 12.2% in the assay with ACHN renal; 77.4% with CAKI-1 renal; 67% with A498 renal; 65.2% in the assay with CCRF-CEM leukemia; 11.5% in the assay on SR leukemia.
For the molecule `CC(C)C[C@H](C(=O)N[C@H](C(N)=O)C(C)C)N1CC=CCN(OCc2ccccc2)S1(=O)=O`, the growth is 102% [2.5 µM] in the assay with HT29 colon; 69.7% [2.5 µM] with SNB-75 CNS; 94.7% [2.5 µM] in the assay on SNB-19 CNS; 97.1% [2.5 µM] in the assay with U251 CNS; 98.5% [2.5 µM] in the assay with PC-3 prostate; 106% [2.5 µM] in the assay with SK-MEL-5 melanoma. Further, the growth in the assay on UACC-62 melanoma was 98.8% [2.5 µM]; in the assay with LOX IMVI melanoma it was 95.7% [2.5 µM]; in the assay on SK-MEL-2 melanoma, 98.9% [2.5 µM]; in the assay on EKVX NSCLC, 114% [2.5 µM]; with SN12C renal it was 94.9% [2.5 µM]; in the assay with UO-31 renal, 83.6% [2.5 µM]. Further, the growth in the assay with TK-10 renal was 102% [2.5 µM]; in the assay with ACHN renal, 97.8% [2.5 µM]; in the assay on CAKI-1 renal, 99.4% [2.5 µM]; with A498 renal, 108% [2.5 µM]; in the assay on MOLT-4 leukemia it was 82.5% [2.5 µM]; with SR leukemia, 93.4% [2.5 µM].
As for `COc1ccccc1N1CCN(C(CNS(=O)(=O)c2ccc(Cl)cc2)c2cccnc2)CC1` (configuration not stated), the growth is 45.3% with HT29 colon; 91.4% in the assay on SNB-75 CNS; 107% in the assay on SNB-19 CNS; 61.7% with U251 CNS; 48.9% with PC-3 prostate; 90.2% in the assay with SK-MEL-5 melanoma. Further, the growth with UACC-62 melanoma is 100%; in the assay with SK-MEL-28 melanoma, 85.2%; in the assay on SK-MEL-2 melanoma it was 120%; in the assay on SN12C renal it was 90.8%; with UO-31 renal, 111%; in the assay on TK-10 renal, 111%. Besides, the growth was 103% with ACHN renal; 104% in the assay with CAKI-1 renal; 56.7% with A498 renal; 46.7% in the assay on MOLT-4 leukemia; 49.5% with SR leukemia.
On to `COc1ccc(C(=O)Nc2ccc3nc(N4CCCCC4)cc(C)c3c2)cc1OC`, for which the growth is 20.8% in the assay on HT29 colon; 102% in the assay with SNB-75 CNS; 109% in the assay on SNB-19 CNS; 69.3% with U251 CNS; 45.1% in the assay on PC-3 prostate; 88.1% with SK-MEL-5 melanoma. In addition, the growth with UACC-62 melanoma was 98.5%; with SK-MEL-28 melanoma, 94.5%; with SK-MEL-2 melanoma, 119%; in the assay on SN12C renal, 88.8%; in the assay with UO-31 renal, 98.7%; in the assay on TK-10 renal it was 104%. Further, the growth in the assay with ACHN renal was 94.9%; in the assay on CAKI-1 renal, 88.4%; in the assay on A498 renal it was 35.5%; in the assay on CCRF-CEM leukemia it was 54.8%; with MOLT-4 leukemia it was 49%; with SR leukemia, 33.1%.
For the molecule `Cc1ccc(Cn2c(N3CCC(C(=O)NCc4cccs4)CC3)nc3ccccc32)cc1`, the growth in the assay on HT29 colon is 48.6%; in the assay on SNB-75 CNS it was 77.5%; in the assay on SNB-19 CNS, 112%; in the assay on U251 CNS it was 73.9%; in the assay on PC-3 prostate, 39.8%; in the assay on SK-MEL-5 melanoma, 92%. The growth in the assay on UACC-62 melanoma was 101%; with SK-MEL-28 melanoma, 98.1%; in the assay with SK-MEL-2 melanoma, 101%; in the assay on SN12C renal it was 87.9%; in the assay with UO-31 renal, 65%; in the assay with TK-10 renal it was 95.7%. Also, the growth with ACHN renal was 98.5%; in the assay with CAKI-1 renal, 89.1%; in the assay with A498 renal it was 62.4%; with CCRF-CEM leukemia it was 8.48% (active); in the assay with MOLT-4 leukemia, 21.6%; in the assay on SR leukemia it was -37% (active).
As to `O=C(Nc1nc2c(s1)CCc1c-2c(Br)n(Cc2ccccc2)c1Br)c1ccccc1`, the growth was 51.6% in the assay with HT29 colon; -10.7% (active) in the assay with SNB-75 CNS; 65.7% with SNB-19 CNS; 57.3% in the assay with U251 CNS; 67.3% in the assay with PC-3 prostate; 41% with SK-MEL-5 melanoma. In addition, the growth in the assay with UACC-62 melanoma was 62.4%; in the assay on LOX IMVI melanoma it was 68.5%; in the assay on SK-MEL-28 melanoma it was 66%; in the assay on SN12C renal it was 87.7%; with UO-31 renal, 57.6%; in the assay with TK-10 renal it was 54.9%. Besides, the growth with ACHN renal is 46.8%; in the assay with CAKI-1 renal, 67.4%; with A498 renal it was 75%; in the assay with CCRF-CEM leukemia, 77%; in the assay on MOLT-4 leukemia it was 83.1%; with SR leukemia, 70.3%.
